Molecules are shown by their SMILES. Results filed as inconclusive are left out. Activity calls are given as the source filed them. Calls come from the whole dose curve; as a rule, active = well fitted curve in the direction sought with a large enough effect; inconclusive = small, poorly fitted or top-dose-only effect, or effect the other way; inactive = flat fitted curve, though single readings scatter.

A short description of this assay: Total Fluorescence Confirmation Counterscreen for Inhibitors of the Interaction of Thyroid Hormone Receptor and Steroid Receptor Coregulator 2, Fluorescein Fluoroprobe. Conditions: TRbeta/SRC2-fluorescein mix, total fluorescence interference; series mostly up to 92.2 µM. The text has this: NIH Molecular Libraries Probe Production Network [MLPCN] NIH Chemical Genomics Center [NCGC] MLPCN Grant: DK058080 Assay Provider: R. Kip Guy, St. Jude Children's Research Hospital NCGC Assay Overview: Thyroid receptor (TR) regulates many homeostatic processes including basal metabolism, cardiovascular function, body weight, and lipid trafficking. TR modulators are potential therapeutics for obesity and hyperlipidemias but current thyroid analogs have undesirable side effects, particularly cardiac stimulation. To identify inhibitors that specifically prevent the interaction of TR with the steroid receptor coregulator 2 (SRC2), a fluorescence polarization assay was screened (Arnold et al., 2006). This assay detects interaction of the ligand-binding domain of human TRbeta with a fluorescein labeled SRC2 peptide, corresponding to a 20 amino acid region of the nuclear receptor interaction domain. Total fluorescence (555 nm excitation and 632 nm emission) was measured to identify potential fluorescent and light absorbing compounds. Such compounds may be artifacts that interfere with the fluorescence polarization assay. This assay is a confirmation assay for AID 1479. Arnold, L. A.; Estebanez-Perpina, E.; Togashi, M.; Shelat, A.; Ocasio, C. A.; McReynolds, A. C.; Nguyen, P.; Baxter, J. D.; Fletterick, R. J.; Webb, P.; Guy, R. K. A high-throughput screening method to identify small molecule inhibitors of thyroid hormone receptor coactivator binding. Sci STKE 2006, p 13.
NCGC Assay Protocol Summary: For screening, 5 uL/well 0.6 uM TRbeta and 20 nM SRC2 Fluorescein in protein buffer (20mM Tris hydrochloride, 100mM NaCl, 10% glycerol, 1mM EDTA, 0.01% NP-40, 1mM DTT, 1uM T3 and 5% DMSO) was dispensed into black solid 1536-well plates (Grenier) using a solenoid-based dispenser. Following transfer of 23 nL compound or DMSO vehicle by a pin tool, the plates were centrifuged 15 s at 1000 RPM and incubated 5 hr at ambient temperature. The plates were read by an Envision (Perkin Elmer) to detect fluorescence polarization of SRC2 Fluorescein (480 nm excitation and 535 nm emission). Data were normalized to unbound (all components except TRbeta) and bound SRC2 Fluorescein controls. Total fluorescence (TF) was calculated as follows: TF = S + 2P where S and P are fluorescence readings in the parallel and perpendicular channels, respectively. In this assay, we provide % activity data for each concentration as well as potencies for the active compounds.
(In general: Counterscreens check selectivity or assay interference.)
For `COP(=S)(OC)Oc1ccc([N+](=O)[O-])cc1`, the outcome was inactive.
The value for `CN1CC[C@@]2(C)c3cc(O)ccc3N(C)C2O1` (stereo not given in full) was “inactive”; that for `Cc1[nH]n(-c2ccccc2)c(=O)c1C(c1ccc([N+](=O)[O-])cc1)c1c(C)[nH]n(-c2ccccc2)c1=O` was “inactive”; that for `O=C(O)CC1OCC=C2CN3CCC45C6=CC(=O)C(=O)C([N+](=O)[O-])=C6NC4C1C2CC35` (stereo not given) was “inactive”.
As for `CCn1nc(-c2cccs2)nc2c(=O)n(C)c(=O)nc1-2`, the outcome was inactive.

The values above are taken from PubChem BioAssay AID1571 (National Center for Advancing Translational Sciences (NCATS), 2009).
